From PubChem BioAssay
ANO1 activ: mouse TMEM16A channel activation, primary screen; Q8BHY3; HEK293 TMEM16A/YFP-H148Q/I152L, iodide quench fluorescence; hits give low values; B-score at 10 µM; actives 0.3% (n = 340,000);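 active = fluorescence-ratio B-score plate-corrected deviation score at least 3 library SD below zero, with starting fluorescence score within 5 deviations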;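 note: channel opened by trigger with iodide after compound preincubation; score built on the fluorescence ratio of max minus min over baseline; more negative score means more quench and so TMEM16A activation or potentiation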
TMEM16A inh: blocks the mouse calcium-activated chloride channel TMEM16A. Q8BHY3. HEK293 TMEM16A/YFP iodide influx fluorescence, ionomycin. normalized B-score (activity score, 25-100; higher = stronger inhibition) at 10 µM. actives 1.2% (n = 310,000);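 active = ratio plate-corrected score three or more library SD toward inhibition, starting fluorescence score within five deviations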;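 note: score derived from kinetic fluorescence span divided by baseline fluorescence per well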
MEKK2 WT-MEK5: raises or lowers MEK5 binding to wildtype human MEKK2 PB1 domain; Q9Y2U5; bead flow cytometry, Alexa488-MEK5 binding to MEKK2 WT; actives lie on both sides; binding response (% of control), % at 10 µM; actives 1.1% (n = 290,000); AID 1531; in the data active = binding response below about 67% or above about 130%
MEKK2mut PB1 HTS: signal of MEK5 binding to mutant human MEKK2 PB1 domain. bead flow cytometry, Alexa488-MEK5 binding to MEKK2 mutant. actives 0.35% (n = 290,000). percent response, % at 10 µM; in the data active = percent response above about 24%, passing the limit was not always enough
NTR1 ag: activates human neurotensin receptor 1; P30989; NTR1-U2OS beta-arrestin-GFP spot imaging, agonist mode; activation, % at 20 µM; actives 0.17% (n = 330,000); AID 493036;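 active = activation at or above 40% of the spot to cytoplasm intensity ratio, with at least 20 cells analyzed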;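 note: 0% = DMSO without peptide and 100% = 100 nM NTR1 peptide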
Target sequence (P30989 whole entry, looked up): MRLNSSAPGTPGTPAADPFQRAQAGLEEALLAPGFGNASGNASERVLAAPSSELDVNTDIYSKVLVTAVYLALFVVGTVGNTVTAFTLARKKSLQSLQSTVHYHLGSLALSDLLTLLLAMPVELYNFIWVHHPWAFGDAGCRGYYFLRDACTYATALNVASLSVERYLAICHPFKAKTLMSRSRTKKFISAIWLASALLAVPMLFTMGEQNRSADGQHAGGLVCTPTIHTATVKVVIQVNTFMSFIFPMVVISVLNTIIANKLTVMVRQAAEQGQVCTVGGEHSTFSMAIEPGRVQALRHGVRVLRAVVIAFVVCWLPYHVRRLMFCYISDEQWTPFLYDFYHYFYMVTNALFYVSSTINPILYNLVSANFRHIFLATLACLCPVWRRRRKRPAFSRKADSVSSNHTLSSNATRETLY
MEKK3 PB1 HTS: modulators (inhibitors or enhancers) of MEK5 binding to human MEKK3 PB1 domain | binding response (% of control), % at 10 µM | actives 1.4% (n = 290,000) | bead-based flow cytometry, Alexa488-MEK5 binding to MEKK3; actives lie on both sides; 0 = blocked by unlabeled MEK5, 100 = vehicle | Q99759;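 active = binding response more than 3 SD above or below the average of its plate-row segment, actives on both sides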;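 note: Alexa488 bead fluorescence after subtracting the streptavidin-only scavenger bead signal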
TMEM16A reconf: TMEM16A (mouse) chloride channel inhibition, re-confirmation | actives 39% (n = 2,300) | shares compounds with TMEM16A inh | HEK293 TMEM16A/YFP-H148Q, iodide quench fluorescence; ionomycin added to raise cell calcium | inhibition, % at 10 µM;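 active = mean duplicate percent inhibition, scaled so buffer wells are 0 and the reference blocker 100, over three buffer SD above buffer mean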
TMEM16A Ca cntr: calcium mobilization counter-screen hit for TMEM16A inhibitor series. TMEM16A/YFP HEK293, Fluo4 calcium mobilization. calcium response (% of ionomycin), % at 10 µM. shares compounds with TMEM16A inh. actives 2% (n = 2,300). AID 652231;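 active = duplicate-averaged calcium signal over 20% of the ionomycin maximum, relative to buffer baseline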;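 note: each well's signal is peak minus trough fluorescence divided by its pre-addition baseline; 0% = buffer wells and 100% = ionomycin wells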
Parental YFP cnt: parental YFP-HEK293 iodide quench counter-screen activity. 2,300 tested, under 10 active. shares compounds with TMEM16A inh. ionomycin. AID 652233. YFP ratio F(max-min)/F0 at 10 µM;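 active = yellow fluorescent protein signal ratio exceeding the buffer control mean by over 5 SD of those controls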;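 note: ratio is mean of duplicate wells from kinetic YFP trace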
ClC-1 inh: rat ClC-1 inhibition, TMEM16A specificity screen. 2,300 tested, under 10 active. CHO ClC-1-YFP, iodide influx fluorescence quench; iodide control reads 0, buffer control 100. AID 652236. shares compounds with TMEM16A inh. ratio percent, % at 10 µM;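 active = duplicate-mean ratio percent above the mean of iodide-only control wells, which defines zero, plus 5 of their SD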;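 note: higher percent means stronger block of ClC-1 iodide influx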
* marks the source's active call; other numbers are inactive results. The list is not random: actives were taken first. Their share in the collection is about 3.4%.

`Cc1ccc(Oc2ccccc2NC(=O)CSCC(=O)Nc2cc(C)on2)cc1` gave ANO1 activ inactive, TMEM16A inh inactive, NTR1 ag 3.4, TMEM16A reconf 21.5%*, TMEM16A Ca cntr inactive, Parental YFP cnt -1.01 and ClC-1 inh -11.0.
For CCNC(=S)NNC(=O)c1cc(-c2cccc(OCC)c2)nc2ccccc12 the results were ANO1 activ inactive, TMEM16A inh 25*, MEKK2 WT-MEK5 95.0, MEKK2mut PB1 HTS 2.0, NTR1 ag -0.4, MEKK3 PB1 HTS 99.0, TMEM16A reconf inactive, TMEM16A Ca cntr inactive, Parental YFP cnt -1.07 and ClC-1 inh -5.0.
For CC1CCC(NC(=O)C(C)N2C(=O)C3CCCCC3C2=O)CC1 (stereo unspecified) the results were ANO1 activ inactive and NTR1 ag 0.0.
For Cc1cc(C)n(CC(=O)c2ccccc2)c(=O)c1C#N the results were ANO1 activ inactive, TMEM16A inh 100*, MEKK2 WT-MEK5 107.0, MEKK2mut PB1 HTS 5.0, NTR1 ag 0.3, MEKK3 PB1 HTS 111.0, TMEM16A reconf inactive, TMEM16A Ca cntr inactive, Parental YFP cnt -0.895 and ClC-1 inh -7.5.
Screening COCCCNC(=O)C1CC(=O)N(Cc2ccc(OC)cc2)C1 (stereo unspecified) returned ANO1 activ inactive, TMEM16A inh inactive, MEKK2 WT-MEK5 98.0, MEKK2mut PB1 HTS 3.0, NTR1 ag 0.4 and MEKK3 PB1 HTS 101.0.
OC1CC2CCC(C1)N2CCCN1c2ccccc2Sc2ccc(Cl)cc21 (stereo unspecified) was read as ANO1 activ inactive.
Screening Cc1ccc(NC(=O)C(C)NS(=O)(=O)c2ccc(F)cc2)cc1C (stereo unspecified) returned ANO1 activ inactive, TMEM16A inh 25*, MEKK2 WT-MEK5 103.0, MEKK2mut PB1 HTS 5.0, NTR1 ag 4.4, MEKK3 PB1 HTS 100.0, TMEM16A reconf inactive, TMEM16A Ca cntr inactive, Parental YFP cnt -1.26 and ClC-1 inh -16.0.
`CCOc1cc(C(=O)N(C)CC(=O)Nc2cccc(F)c2)ccc1OCC(=O)N1CCOCC1` gave ANO1 activ inactive, TMEM16A inh inactive and NTR1 ag 0.5.
NC(=O)N/N=C/c1c(F)cccc1F was read as ANO1 activ inactive, TMEM16A inh inactive, MEKK2 WT-MEK5 103.0, MEKK2mut PB1 HTS 3.0, NTR1 ag 0.0 and MEKK3 PB1 HTS 102.0.
Screening CCc1c(C(=O)Nc2ccc(OC)cc2)[nH]c(C)c1C(C)=O returned ANO1 activ inactive, TMEM16A inh 25*, MEKK2 WT-MEK5 95.0, MEKK2mut PB1 HTS -1.0, NTR1 ag 0.0, MEKK3 PB1 HTS 99.0, TMEM16A reconf inactive, TMEM16A Ca cntr inactive, Parental YFP cnt -0.957 and ClC-1 inh -7.5.
Cc1ccc(S(=O)(=O)N(C)c2ccc(OC(=O)c3cccs3)cc2)cc1 was read as ANO1 activ inactive and NTR1 ag -0.4.
